The source of these data is PMC4336329 (PLoS ONE, 2015).

The whole screen tested about 310,000 compounds, of which about 14,000 (4.5%) showed an effect of 50% or more. Effects have a minus sign here. This is one part of a sample in which strong results are shown more often than they occur.
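Also: peak tail current of the secondary pulse compared with the same well before compound.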

The target in the test is human ether-à-go-go-related gene (hERG) potassium channel (human, UniProt Q12809). Description: primary screen, population patch clamp on CHO cells stably expressing hERG; higher = less effect of the substance.
human ether-à-go-go-related gene (hERG) potassium channel, sequence (Q12809 whole entry, looked up): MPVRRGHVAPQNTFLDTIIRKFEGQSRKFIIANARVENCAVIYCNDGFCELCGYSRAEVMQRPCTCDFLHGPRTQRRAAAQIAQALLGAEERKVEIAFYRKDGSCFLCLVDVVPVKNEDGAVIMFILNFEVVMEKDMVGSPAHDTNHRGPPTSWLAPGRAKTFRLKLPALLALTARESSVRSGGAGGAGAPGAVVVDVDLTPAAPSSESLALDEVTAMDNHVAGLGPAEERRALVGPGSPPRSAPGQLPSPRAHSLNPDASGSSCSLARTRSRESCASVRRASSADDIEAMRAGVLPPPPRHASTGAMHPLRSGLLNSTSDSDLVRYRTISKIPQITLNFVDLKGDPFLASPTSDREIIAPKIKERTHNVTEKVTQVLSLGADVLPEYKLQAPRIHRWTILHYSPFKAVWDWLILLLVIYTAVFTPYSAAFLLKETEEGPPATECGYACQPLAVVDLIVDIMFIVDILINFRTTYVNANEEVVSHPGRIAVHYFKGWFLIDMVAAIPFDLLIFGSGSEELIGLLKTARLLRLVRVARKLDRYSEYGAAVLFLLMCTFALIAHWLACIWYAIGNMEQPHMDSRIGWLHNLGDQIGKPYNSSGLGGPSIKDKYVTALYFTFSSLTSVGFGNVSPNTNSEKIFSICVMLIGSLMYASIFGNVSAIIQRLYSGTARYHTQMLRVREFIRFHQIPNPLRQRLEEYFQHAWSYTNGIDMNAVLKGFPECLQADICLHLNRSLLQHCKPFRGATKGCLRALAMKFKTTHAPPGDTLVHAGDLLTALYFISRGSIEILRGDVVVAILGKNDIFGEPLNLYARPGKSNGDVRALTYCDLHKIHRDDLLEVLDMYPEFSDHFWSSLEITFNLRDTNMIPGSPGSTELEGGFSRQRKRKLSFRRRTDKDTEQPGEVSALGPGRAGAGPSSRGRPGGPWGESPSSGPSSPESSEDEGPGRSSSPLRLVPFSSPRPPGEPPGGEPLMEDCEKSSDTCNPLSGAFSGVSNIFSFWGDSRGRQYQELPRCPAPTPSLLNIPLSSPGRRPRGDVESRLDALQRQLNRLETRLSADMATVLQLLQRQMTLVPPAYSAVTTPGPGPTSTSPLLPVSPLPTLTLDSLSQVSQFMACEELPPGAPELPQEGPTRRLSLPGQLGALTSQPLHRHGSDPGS
Regarding `CCCCCCCC1=CC2=CC(=O)C(C)(OC(C)=O)C(=O)C2=CN1CCc1ccccc1` (centres unmarked), the “hERG current change (%, negative = inhibition) at 10uM” value is -62.3%. Consider `COc1cc(OC)c(OC)cc1CNC(=O)c1ccc(S(=O)(=O)N2CC(C)OC(C)C2)cc1` (centres unmarked), for which the “hERG current change (%, negative = inhibition) at 10uM” value is given as -11%. As for `CCN(CCCNC(=O)C1CCN(S(=O)(=O)c2cccc3nonc23)CC1)Cc1ccccc1`, the “hERG current change (%, negative = inhibition) at 10uM” value is -57.2%. Take `Cc1ccccc1N1CC(O)(c2ccccc2)[N+]2=C1SCC2.[Br-]` (centres unmarked): the “hERG current change (%, negative = inhibition) at 10uM” value is -19.5%.

Consider `Cc1ccc(/C=C/C(=O)NCCc2c[nH]c3ccccc23)o1`, for which the “hERG current change (%, negative = inhibition) at 10uM” value is on record as -7.78%. Next, `Cc1nc(N2CCCCCC2)c2ccccc2n1.Cl`: -51.5%. The same measure for `CCN(c1ccccc1)S(=O)(=O)c1ccc(C(=O)NCC2(N(C)C)CCCCC2)cc1`: -57.8%. The same measure for `COc1cccc(-c2csc(/C(C#N)=C/Nc3cc4oc5ccccc5c4cc3OC)n2)c1`: 12.8%; for `CCC(CC)c1nnc(NC(=O)c2cc(-c3ccccc3)nc3ccccc23)s1`: 9.31%; for `Cc1c(Cl)c([N+](=O)[O-])nn1CC(=O)N1CCN(Cc2ccccc2)CC1`: -71%.

As to `Cc1ccc(-c2nc(CSCC(=O)NCCN3CCN(Cc4ccccc4)CC3)c(C)o2)cc1`, the “hERG current change (%, negative = inhibition) at 10uM” value is given as -65.2%. In the case of `Cc1ccc(C(=O)N2CCN(C34CC5CC(CC(C5)C3)C4)CC2)o1`, the “hERG current change (%, negative = inhibition) at 10uM” value was -29.4%. The same measure for `CCN(c1ccc(OC)cc1)S(=O)(=O)c1csc(C(N)=O)c1`: 6.68%. Turning to `Cc1ccc(C(=O)CSc2nnc(-c3ccco3)n2Cc2ccccc2)cc1`, the “hERG current change (%, negative = inhibition) at 10uM” value is -17.8%. For `CCOc1ccc(C(=O)Nc2cc(-c3nc4ccccc4[nH]3)ccc2Cl)cc1[N+](=O)[O-]`, the “hERG current change (%, negative = inhibition) at 10uM” value is recorded as -29.1%. Turning to `N#CC1(NC(=O)COc2ccc3oc4ccccc4c3c2)CCCCC1`, the “hERG current change (%, negative = inhibition) at 10uM” value was 12.1%. On to `COc1cccc(-c2nn(CCC#N)cc2C(=O)Nc2ccccc2Cl)c1`, for which the “hERG current change (%, negative = inhibition) at 10uM” value is 5.09%. In the case of `Cc1cccc(OCC(=O)N2CCN(C(=O)c3cccs3)CC2)c1`, the “hERG current change (%, negative = inhibition) at 10uM” value is reported as -7.23%.

In the case of `Cc1ccc(NC(=O)c2cc(S(=O)(=O)c3ccccc3)ccc2Cl)cc1`, the “hERG current change (%, negative = inhibition) at 10uM” value is reported as -15.4%. As for `CCOc1ccc(NC(=O)C(=O)NCCN2CCN(S(=O)(=O)c3ccccc3)CC2)cc1`, the “hERG current change (%, negative = inhibition) at 10uM” value is listed as -8.75%. The same measure for `C/C(=N\N1CCCCC1)c1c(O)[nH]c(=O)[nH]c1=O`: -11%.

For the compound `Cc1ccccc1CN1CCN(S(=O)(=O)c2ccc(Cl)s2)CC1`, the “hERG current change (%, negative = inhibition) at 10uM” value is listed as 3.24%.

For `COc1ccc([C@H]2[C@@H](C#N)[C@H](C#N)N3CCCN23)cc1`, the “hERG current change (%, negative = inhibition) at 10uM” value is recorded as 14.2%. The same measure for `COCC(=O)Nc1ccc(F)cc1`: 18.6%; for `O=C(CNC(=O)c1ccccc1F)N/N=C/c1cc(Br)ccc1OCc1ccccc1`: -3.96%. The same measure for `CCOc1ccc2nc(NC(=O)C3CCN(C(=O)c4ccco4)CC3)sc2c1`: 10.1%.

Turning to `COc1ccc(CN(C)CC(=O)Nc2ccccc2C(=O)NC2CC2)cc1OC`, the “hERG current change (%, negative = inhibition) at 10uM” value was -21.7%. The same measure for `COc1ccccc1C(=O)NCCC(=O)OCC(=O)Nc1ccc(S(N)(=O)=O)cc1`: -2.51%; for `CC(C)Oc1ccc(Br)cc1C(=O)N/N=C/c1c[nH]c2ccccc12`: 16.2%. As to `COc1ccc(N2CCN(CCCn3c(=S)[nH]c4ccccc4c3=O)CC2)cc1`, the “hERG current change (%, negative = inhibition) at 10uM” value was -36.7%. For `CCN(CC)S(=O)(=O)c1ccc(N2CCN(C)CC2)c(NC(=O)CSCC(=O)Nc2cccc(C)c2)c1`, the “hERG current change (%, negative = inhibition) at 10uM” value is given as -13%. The same measure for `Nc1nc(CN2CCN(c3ccc(F)cc3)CC2)nc(N2CCCc3ccccc32)n1`: -52.9%; for `COc1ccc(S(=O)(=O)N(C)c2ccc(C(=O)NC3CCCC3)cc2)cc1`: -83.7%; for `CC(=O)Nc1ccc(NC(=O)COC(=O)Cc2c[nH]c3ccccc23)cc1`: 10.2%. Consider `Cc1nc(-c2ccc(NC(=O)c3ccc(Br)o3)cc2)cs1`, for which the “hERG current change (%, negative = inhibition) at 10uM” value is listed as 4.44%. `Cc1ccc(CNC(=O)C2CC(c3cc(C(F)(F)F)cc(C(F)(F)F)c3)=NO2)o1` (centres unmarked): the “hERG current change (%, negative = inhibition) at 10uM” value amounted to -12.1%. The same measure for `Cn1cc(CN2CC3C[C@@H]4CC2C[C@H](C3)C4)c(-c2ccc3c(c2)OCCO3)n1`: -8.66%. The same measure for `Cn1c(=O)n(CCc2ccccc2)c(=O)c2c1nc1n2CCN1Cc1ccco1`: -55.5%; for `CCOC(=O)/C(=N\Nc1cc(Cl)ccc1Cl)N1CCN(C)CC1`: -16.9%.

As for `CC(C)CNC(=O)NC(=O)COC(=O)c1cc(F)cc(F)c1`, the “hERG current change (%, negative = inhibition) at 10uM” value is -4.56%. The same measure for `O=C(N/N=C/c1ccccc1[N+](=O)[O-])c1cccs1`: 5.65%; for `CCCCCCC1CC(C)(/C(C)=N/NC(N)=O)OC1=O` (centres unmarked): -50.1%; for `Cc1cccc(C)c1NC(=O)CN(C)C(=O)CCc1nc2sc3c(c2c(=O)[nH]1)CCCC3`: 5.53%. With `CCCn1c(N)c(C(=O)CN(C)CC(=O)Nc2c(Cl)cccc2Cl)c(=O)[nH]c1=O`, the “hERG current change (%, negative = inhibition) at 10uM” value is on record as -9.48%. Next, `O=C(Nc1cccc(S(=O)(=O)NC2=NCCC2)c1)c1ccc(=O)[nH]c1`: 10.7%; `CC(C)(C)NC(=O)C(c1ccc(O)cc1)N(C(=O)CCC(=O)Nc1ccccn1)c1ccc(F)cc1` (centres unmarked): 8.1%. `Cl.OC(CNC1CCCC1)COc1ccc(F)cc1` (centres unmarked): the “hERG current change (%, negative = inhibition) at 10uM” value is on record as 5.27%. Next, `CCOc1ccccc1N1CC(C(=O)Nc2ccc(S(=O)(=O)N3CCCCC3)cc2)CC1=O` (centres unmarked): -3.91%; `COCC(=O)OC/C(O)=C(\C#N)c1nc2ccccc2[nH]1`: 11%. The same measure for `O=C(CCCCCN1C(=O)c2cccc3cccc(c23)C1=O)NCc1ccco1`: 13.2%; for `COc1ccc(NC(=O)CN(C)C(=O)/C=C/c2cn(-c3ccccc3)nc2-c2ccc(C)cc2)cc1`: 13.8%; for `Cc1cc(C)nc(NC(N)=NC(C)c2ccccc2)n1` (centres unmarked): -0.0621%. Next, `CCS(=O)(=O)c1ccc2oc(Nc3cccc(OC)c3)nc2c1`: 9.78%; `COC(=O)C1=C(C)N(CCc2ccccc2)C(=O)/C1=C\c1ccco1`: -4.19%.

Take `OCCC1CN(Cc2ccon2)CCN1Cc1ccccc1` (centres unmarked): the “hERG current change (%, negative = inhibition) at 10uM” value is 9.42%.

As to `COc1ccc(NC(=O)c2coc3ccccc23)cc1OC`, the “hERG current change (%, negative = inhibition) at 10uM” value is on record as 6.21%. Take `CCOC(=O)c1c2n(c3c(NCc4ccccc4)ncnc13)CCCC2`: the “hERG current change (%, negative = inhibition) at 10uM” value is -76.3%. Next, `CC12CCC(C/C1=N/O)C2(C)C` (centres unmarked): 6.85%; `COc1ccccc1N1CCN(CCNC(=O)Nc2cccc(C)c2C)CC1`: -68.8%.
